# Compounds with a hit are over-represented: about 1.6% of the library has one in this group of screens.
# ABCB6 inh 2: inhibitors of human ABC transporter ABCB6; K562-ABCB6 porphyrin accumulation, flow cytometry, 1 h; active compounds read low; fluorescence ratio to DMSO, % at 10 µM; actives 0.19% (n = 360,000);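 active = fluorescence ratio to DMSO below 75%, the collection mean minus 3 SD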;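 note: signal is porphyrin accumulated inside mitochondria; 100% equals median channel fluorescence of DMSO control wells; lower ratio means ABCB6 inhibition with less porphyrin fluorescence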
# RAD54 inh: RAD54 (human) branch migration inhibition; Q92698; RAD54 Holliday junction branch migration, FAM/BHQ fluorescence; actives 0.14% (n = 360,000); AID 602329; inhibition, % at 10.4 µM;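 active = mean normalized replicate activity at least 40 and at least half of replicates scoring 40 or more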;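 note: 0% = median of neutral control wells and 100% = median of positive control wells; inhibitors cause a drop in the FAM fluorescence signal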
# N-glyco inh: blocks N-linked glycosylation in D54 reporter cells. actives 0.23% (n = 360,000). D54 ERlucT glycosylation luciferase reporter, 24 h; percent of 100 nM tunicamycin response. AID 588692. reporter increase, % at 12.5 µM;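 active = mean luciferase reporter signal, scaled so untreated is 0 and the glycosylation-blocking control 100, at or above a set limit in every replicate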;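 note: luciferase carries N-glycosylation sites so blocking glycosylation raises the light; 0% = median of neutral control wells and 100% = median of 100 nM tunicamycin wells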
# Vif imaging: blocks HIV Vif function; HEK293T cells, Vif self-association by quenched fluorescence, imaging, 24 h; inhibition, % at 7.49 µM; actives 0.35% (n = 340,000); in the data active = inhibition above about 50%, passing the limit was not always enough
# Myeloid diff 2: promotes myeloid progenitor differentiation. actives 1% (n = 360,000). calls only at 10 µM. ER-HoxA9 myeloid progenitors, lysozyme-GFP differentiation, flow cytometry;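 active = normalized GFP-positive differentiation at or above the plate's own cutoff, the solvent-only control mean plus 3 SD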;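 note: cells exposed to compound for four days before flow analysis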
# Myeloid diff: compounds promoting myeloid differentiation | calls only | shares compounds with Myeloid diff 2 | ER-HoxA9 myeloid progenitors, GFP/Mac1 double-positive flow | actives 2% (n = 2,300);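 active = share of green or green-and-red cells above 9 and 9% in run 1 or 4 and 3% in run 2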
# GFP autofluor: flagged as fluorescent in myeloid differentiation counter-screen; shares compounds with Myeloid diff 2; ER-HoxA9 myeloid progenitors, no estrogen, GFP autofluorescence flow cytometry; vehicle wells 0%, positive control 100%; fluorescence response, % (concentration not given with the values); actives 7.4% (n = 2,300); AID 651707;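 active = over 5% cells positive for green fluorescent reporter, or over 2% positive for both it and APC stain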;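 note: range taken on the double positive population between DMSO and positive control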
# * = called active by the depositor; i = inactive; x = no result given; + = active, no number.
SMILES,ABCB6 inh 2,RAD54 inh,N-glyco inh,Vif imaging,Myeloid diff 2,Myeloid diff,GFP autofluor
COCC(=O)Nc1ccc2c(c1)C(=O)N(C)C[C@@H](OC)[C@@H](C)CN(C(C)=O)[C@H](C)CO2,x,1,x,x,x,x,x
CCNC(=O)[C@@H]1[C@@H](CO)[C@@H]2Cn3c(ccc(-c4ccc(OC)cc4)c3=O)[C@@H]2N1Cc1ccccc1,x,7,x,x,x,x,x
CCOC(=O)C1CCN(C(=O)COc2ccc([N+](=O)[O-])cc2)CC1,96,x,0,-3,i,x,x
CCn1c(COc2ccccc2C)nnc1SCC(=O)Nc1cc(C)on1,100,6,0,-6,+,i,0
O=C(Nc1cccc(C(F)(F)F)c1)C1C2CC3OC(=O)C1C3C2 (stereo unspecified),102,-3,-9,7,+,i,0
COc1cccc(NC(=S)NC2CC3CCCC(C2)N3C2CCCC2)c1 (stereo unspecified),91,x,-1,-2,i,x,x
Cc1ccc(CCNC(=O)CCS(=O)(=O)c2ccc3nc(C)sc3c2)cc1,104,4,0,-2,i,i,0
Cc1ccc(S(=O)(=O)N2CC[C@@H]3[C@@H](CO)Nc4ccc(Br)cc4[C@@H]32)cc1,x,-2,x,x,x,x,x
CC1CN(S(=O)(=O)c2cccc(C(=O)NCCCn3ccnc3)c2)CC(C)O1 (stereo unspecified),144,10,0,3,i,x,x
O=C1c2ccccc2NC(c2ccco2)N1/N=C/c1ccco1 (stereo unspecified),102,7,1,12,i,x,x
O=C(Cc1ccccc1)N/N=C/c1ccc(-c2ccc([N+](=O)[O-])cc2)o1,95,-1,-4,24,+,i,3
COCCNC(=O)C[C@@H]1C[C@@H]2c3cc(NC(=O)NC4CCCCC4)ccc3O[C@@H]2[C@H](CO)O1,x,6,x,x,x,x,x
Cc1nc(S(=O)(=O)Cc2ccccc2Cl)nc2c1CCC2,99,x,0,-3,i,x,x
Cc1cccc(-n2ccnc2SCC(=O)Nc2nnc(C)s2)c1,98,-2,2,39,i,x,x
CN1/C(=C\C(=O)C[n+]2cccc(Br)c2)C(C)(C)c2ccccc21,139,x,0,-9,+,i,1
Cc1noc(C)c1NC(=O)Nc1ccc2c(c1)C(=O)N([C@@H](C)CO)C[C@@H](C)[C@@H](CN(C)C(=O)Nc1ccc(C(F)(F)F)cc1)OCCCC[C@@H](C)O2,x,-19,x,x,x,x,x
COc1ccc(C(=O)N2CCC(NC(=O)C(Cc3ccccc3OC)NC(C)=O)CC2)cc1 (stereo unspecified),93,-7,5,3,i,x,x
COc1ccccc1C#Cc1ccc([C@H]2[C@H](CO)N3CCCCN(C(=O)C4CC4)C[C@@H]23)cc1,x,0,x,x,x,x,x
CCOc1cc(C=C2C(=O)c3ccccc3C2=O)ccc1OCC(=O)Nc1ccc(C)cc1,97,x,0,0,+,i,0
CCCC(=O)Nc1cc(-c2nc3ncccc3o2)ccc1C,146,-7,2,8,x,i,0
Cc1noc(C)c1NC(=O)N(C)C[C@H]1OCCCC[C@@H](C)Oc2ccc(NS(C)(=O)=O)cc2C(=O)N([C@H](C)CO)C[C@H]1C,x,1,x,x,x,x,x
CC(C)NC(=O)Nc1ccc2c(c1)C(=O)N([C@@H](C)CO)C[C@@H](C)[C@@H](CN(C)S(=O)(=O)c1ccc(Cl)cc1)O2,x,16,x,x,x,x,x
Cc1ccc2c(C)nc(Nc3nc(CSc4nnc(C)s4)cc(=O)[nH]3)nc2c1,91,15,8,11,i,x,x
Cn1c(=O)c(/C=C/c2ccc(F)cc2)nc2ccccc21,100,9,-3,2,i,x,x
CCn1cnc2scc(-c3ccccc3)c2c1=O,103,0,0,1,i,x,x
CCOc1ccc(Nc2oc(-c3ccco3)nc2C#N)cc1,106,7,-1,-8,+,i,0
C[C@H](CO)N1C[C@H](C)[C@H](CN(C)Cc2ccncc2)Oc2cc(-c3ccccc3F)ccc2S1(=O)=O,99,-3,-4,-13,i,i,0
CC(=O)NC1CC2CCCC(C1)N2S(=O)(=O)c1cccc(F)c1 (stereo unspecified),103,2,1,-9,+,i,0
